Key:
[1] = system: Human papillomavirus type 1a protein E7 (residues 44-93); assay: HPV1a E7 fragment binders on microarrays, primary screen, biochemical, small-molecule microarray, residues 44-93, 635 nm fluorescence (AID 1108); conditions: small-molecule microarray binding, fluorescence 635 nm; higher = more signal;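 further: E7 fragment applied at 1 µg/mL in TBST for 1 h at 4 C; score combines spot fluorescence with its signal to noise ratio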
[2] = modulators of HCV replicon luciferase signal, primary screen, HCV replication inhibitor project, Huh7 cells, luciferase reporter (AID 1109); conditions: 48 h, higher = more signal;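 further: huh7 hepatoma cells harbouring a luciferase neomycin HCV replicon reporter; luciferase luminescence as measure of HCV replicon replication; test concentration not given here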
[3] = target: Left-right determination factor 2 (Homo sapiens) (UniProt O00292); assay: LEFTY2 binders on small-molecule microarrays, primary screen, biochemical, small-molecule microarray, 635 nm fluorescence scan (AID 1110); conditions: LEFTY2 binding, higher = more signal
[4] = target: Calmodulin-1 (Homo sapiens) (UniProt P0DP23); assay: CALM1 binders on microarrays, EGTA buffer, profiling panel, biochemical, small-molecule microarray, Cy5-labelled CALM1 (AID 1111); conditions: Cy5-CALM1 binding fluorescence, higher = more signal;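 further: labelled calmodulin applied in Tris saline Tween buffer holding calcium plus EGTA and DTT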
[5] = target: Calmodulin-1 (Homo sapiens) (UniProt P0DP23); assay: calcium-bound CALM1 binders on microarrays, profiling panel, artefact control for SMM control-protein annotation, biochemical, small-molecule microarray, Cy5-labelled CALM1, plus calcium (AID 1112); conditions: Cy5-CALM1 binding fluorescence, higher = more signal;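 further: score merges spot fluorescence with signal to noise from triplicate slides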
[6] = small-molecule microarray binders of probe aWnt5a, primary screen, biochemical, biotinylated probe, 635/667 nm fluorescence (AID 1113); conditions: higher = more signal;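 further: score merges 667 nm fluorescence intensity with signal-to-noise per printed feature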
[7] = small-molecule microarray binders of probe aShh, primary screen, biochemical, biotinylated probe, 635/667 nm fluorescence (AID 1114); conditions: higher = more signal;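 further: probe is biotin-labelled aShh protein from a stem cell growth factor screen; measures binding of labelled protein to compounds printed on the slide; score merges feature fluorescence at 667 nm with signal-to-noise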
[8] = small-molecule microarray binders of probe aNog, primary screen, biochemical, biotinylated probe, 635/667 nm fluorescence (AID 1115); conditions: higher = more signal;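 further: probe is biotinylated aNog protein used at 0.15 µg/mL for 1 h at 4 C; z-score combines 667 nm fluorescence of each spot with its signal to noise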
[9] = target: Torsin-1A-interacting protein 1 (Homo sapiens) (UniProt Q5JTV8); assay: LAP1 binders from COS7 cell lysate, primary screen, small-molecule microarray, 635/667 nm fluorescence (AID 1116); conditions: COS7-hLAP1 lysate binding, 635 nm fluorescence, higher = more signal
[10] = target: Alpha-bungarotoxin (Bungarus multicinctus) (UniProt P60615); assay: alpha-bungarotoxin binders on microarray, profiling panel, artefact control for SMM control protein annotation, biochemical, small-molecule microarray, Alexa647 label, 635/667 nm fluorescence (AID 1117); conditions: alpha-BTX-A647 binding fluorescence, higher = more signal
Alpha-bungarotoxin (Bungarus multicinctus), sequence (P60615 whole entry, looked up): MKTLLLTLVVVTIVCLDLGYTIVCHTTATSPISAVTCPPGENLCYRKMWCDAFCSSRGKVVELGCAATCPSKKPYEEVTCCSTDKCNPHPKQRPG

Left-right determination factor 2 (Homo sapiens), sequence (O00292 whole entry, looked up): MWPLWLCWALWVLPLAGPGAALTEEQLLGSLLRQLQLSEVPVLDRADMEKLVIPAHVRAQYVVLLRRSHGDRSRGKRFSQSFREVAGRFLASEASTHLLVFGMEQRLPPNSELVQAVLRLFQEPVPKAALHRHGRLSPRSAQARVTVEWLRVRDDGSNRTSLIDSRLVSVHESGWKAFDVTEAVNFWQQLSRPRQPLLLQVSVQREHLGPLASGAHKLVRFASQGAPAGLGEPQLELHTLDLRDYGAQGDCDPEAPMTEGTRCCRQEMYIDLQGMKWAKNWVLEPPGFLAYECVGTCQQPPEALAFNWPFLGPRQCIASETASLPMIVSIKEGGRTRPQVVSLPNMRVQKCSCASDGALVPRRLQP
Torsin-1A-interacting protein 1 (Homo sapiens), sequence (Q5JTV8 whole entry, looked up): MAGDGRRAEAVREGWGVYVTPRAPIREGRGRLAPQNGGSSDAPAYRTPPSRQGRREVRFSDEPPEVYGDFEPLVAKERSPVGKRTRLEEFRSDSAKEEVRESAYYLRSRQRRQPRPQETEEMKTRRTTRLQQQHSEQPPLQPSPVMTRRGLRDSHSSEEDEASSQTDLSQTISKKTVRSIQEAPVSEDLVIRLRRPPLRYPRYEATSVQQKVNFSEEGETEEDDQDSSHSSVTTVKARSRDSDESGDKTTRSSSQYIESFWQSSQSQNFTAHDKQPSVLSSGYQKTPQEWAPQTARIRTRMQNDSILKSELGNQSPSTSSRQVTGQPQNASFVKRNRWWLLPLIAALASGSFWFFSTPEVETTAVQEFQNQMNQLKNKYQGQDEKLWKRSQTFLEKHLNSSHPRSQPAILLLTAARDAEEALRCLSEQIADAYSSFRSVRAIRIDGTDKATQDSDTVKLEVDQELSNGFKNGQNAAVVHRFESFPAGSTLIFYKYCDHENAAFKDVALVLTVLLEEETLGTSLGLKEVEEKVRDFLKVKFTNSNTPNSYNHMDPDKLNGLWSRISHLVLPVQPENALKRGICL

Structure (SMILES)	composite z-score [1]	z-score [2]	composite z-score [3]	composite z-score [4]	composite z-score [5]	composite z-score [6]	composite z-score [7]	composite z-score [8]	composite z-score [9]	composite z-score [10]
Cc1ccc(S[C@]2(C(=O)NC3CC3)CC(=O)N(C3Cc4ccccc4C3)[C@@H]2c2ccc(CO)cc2)cc1	1.27	-1.08	-1.7	-0.0137	0.0662	-0.258	-0.154	0.354	0.439	-0.441
COc1ccc(C(=O)Nc2cccc(CN3C(=O)[C@]4(O[C@H](CCO)[C@@H]([Si](C)(C)c5ccc(OC)cc5)[C@@H]4C)c4ccccc43)c2)cc1	1.28	-5.16	0.442	0.123	0.0559	0.0194	-0.133	0.6	0.603	0.805
CCOC1=C2C(CN(S(=O)(=O)c3ccc(C)cc3)C2c2ccc(C)cc2)C2C(=O)N(c3ccccc3)C(=O)C2C1 (stereo not given)	1.11	-0.348	0.349	0.861	0.528	-0.106	0.0893	0.194	0.326	0.389
C#CCNC(=O)[C@H](Cc1ccccc1)NC(=O)CCC(=O)O	-0.665	-0.25	-0.0677	-1.48	-0.834	-0.12	-0.214	-0.501	0.409	-0.368
COc1ccc([Si](C)(C)[C@H]2[C@H](CCn3cc([C@H](O)c4ccccc4)nn3)O[C@@]3(C(=O)N(Cc4cccc(N5CCOC5=O)c4)c4ccccc43)[C@@H]2C)cc1	0.96	-2.36	0.481	0.0776	-0.182	0.0094	-0.349	-0.0612	0.0061	0.353
COc1ccc([Si](C)(C)[C@@H]2[C@@H](CCO)O[C@]3(C(=O)N(Cc4ccc(N5C(=O)COc6ccccc65)cc4)c4ccccc43)[C@H]2C)cc1	-0.674	-4.99	0.88	1.51	0.879	0.199	-0.0146	-0.394	0.572	0.896
C=CCOC(=O)[C@@H]1[C@H]2C(=O)O[C@H](c3ccccc3)[C@H](c3ccccc3)N2[C@H](c2ccc(OCCOC(=O)[C@@H]3C[C@@H]4C(=O)N5CCC[C@H]5C(=O)N4[C@@H]3c3ccc(O)cc3)cc2)[C@@]12C(=O)Nc1ccc(I)cc12	1.33	-0.64	0.761	2.06	0.481	-0.145	-0.0793	-0.331	1.4	0.327
CN1C(=O)C2C=CC(C(O)Cc3ccccc3)N(Nc3ccccc3)C2C1=O (stereo not given)	0.343	-0.12	-0.244	1.08	0.85	-0.0738	-0.153	0.338	0.439	0.428
CC(C)(C)OC(=O)CC[C@@]1(C(=O)NCC(O)CO)N=C(c2ccc(OCCCO)cc2)O[C@@H]1c1ccccc1N=[N+]=[N-] (stereo not given in full)	1.47	0.0173	-0.586	1.67	0.414	0.0279	0.13	1.71	2.29	1.6
CC1(C)[C@@H]2CC(C(O)C3C=CC4C(=O)N(c5ccccc5)C(=O)C4N3Nc3ccccc3)=C[C@H]1C2 (stereo not given in full)	0.455	-0.595	-0.158	0.718	-0.374	0.0044	0.241	-0.43	0.873	0.577
CC(C)C(=C=CC[C@@H](O)c1ccccc1OCCO)CCO	-0.79	-1.49	0.156	0.084	-0.21	-0.0836	-0.0471	-0.371	-0.549	0.606
CC(C)(C)C(=O)N[C@@H](c1ccc(Cl)cc1)[C@]1(C)C[C@H]1C1CCCCC1	1.19	-0.409	-0.487	1.27	1.1	0.197	0.838	2.13	1.94	2.02
C=CCN1C(=O)[C@@]2(O[C@@H](CCO)[C@H]([Si](C)(C)c3ccc(OC)cc3)[C@H]2C)c2cc(NC(=O)c3ccc(OC)cc3)ccc21	-0.747	-4.9	0.629	-0.178	0.678	-0.199	0.0062	0.141	-0.419	0.565
COc1ccc([Si](C)(C)[C@@H]2[C@@H](CC(=O)N3Cc4ccccc4C[C@H]3CO)O[C@]3(C(=O)N(C)c4c(Br)cc(C)cc43)[C@H]2C)cc1	1.37	-4.43	0.637	0.0208	0.235	0.0078	-0.0793	-0.454	0.418	1.01
COCCOC(=O)N1C(=O)[C@@]2(c3cc(C#CCCO)ccc31)[C@H](C(=O)Nc1nc3ccccc3s1)[C@H]1C(=O)O[C@H](c3ccccc3)[C@H](c3ccccc3)N1[C@@H]2c1ccc(OCCO)cc1	1.32	-1.81	0.774	1.08	-0.263	0.115	0.0898	-0.22	1.14	0.772
COc1ccc(COC2OC[C@]3(C)[C@H]4C5=C(CN3C(=O)OC(C)(C)C)[C@H](C)C(CO)C(CO)C5CC[C@@H]24)cc1 (stereo not given in full)	1.27	-0.355	-0.877	1.44	0.86	0.0118	0.202	0.97	1.17	0.608
CCCC=C(CCC)[C@@H](NC(=O)Oc1ccc(F)cc1)c1ccc(C(=O)OC)cc1	1.32	-2.48	0.354	0.977	1.13	0.0307	0.336	0.83	0.303	0.799

Structure (SMILES)	composite z-score [1]	z-score [2]	composite z-score [3]	composite z-score [4]	composite z-score [5]	composite z-score [6]	composite z-score [7]	composite z-score [8]	composite z-score [9]	composite z-score [10]
O=C1OCCC/C=C\[C@H]2OC34C=CCN(c5ccc6ccccc6c5)C(=O)[C@H]3N(CCCCCCO)C(=O)[C@@H]4C12 (stereo not given in full)	-1.45	-0.625	-0.955	-0.761	-0.384	-0.176	-0.179	-0.388	2.93	-0.182
COCCOC(=O)N1C(=O)[C@@]2(c3cc(C#CC4=CCCCC4)ccc31)[C@H](C(=O)Nc1nc3ccccc3s1)[C@H]1C(=O)O[C@H](c3ccccc3)[C@H](c3ccccc3)N1[C@@H]2c1ccc(OCCO)cc1	1.05	-1.09	0.269	0.792	-0.171	-0.0685	-0.196	-0.337	0.47	0.387
CCOC(=O)C1=CCC(c2ccc(C)cc2)N(S(=O)(=O)c2ccc(C)cc2)C1 (stereo not given)	1.12	-0.905	0.175	0.367	0.172	-0.0226	-0.0977	0.542	0.81	1.15
CC(C)C[C@@H]1NC(=O)[C@H]2C[C@@H](C(=O)NCCCCCCN(C)C)[C@@H](c3ccc(O)cc3)N2C1=O	1.09	0.414	1.06	-0.631	-1.19	-0.0337	0.207	-0.284	1.03	0.419
C=C/C=C/[C@H]1C(=C)CN([C@@H](Cc2ccccc2)C(=O)OC)[C@@H]1[C@H](O)Cc1ccccc1	-0.784	-0.331	-1.09	-0.679	-1.1	-0.129	-0.138	-0.0624	-0.207	-0.217
CCCCCN1CC=CC23O[C@@H]4/C=C\CCCOC(=O)C4[C@H]2C(=O)N(C(CO)C(C)C)[C@@H]3C1=O (stereo not given in full)	-0.453	0.568	-0.358	-0.33	-0.272	-0.0107	-0.416	-0.158	0.174	-0.0063
COc1ccc(C(=O)O[C@H]2CC[C@]3(C)C4=C(CCC3C2(C)C)[C@]2(C)CC[C@H]([C@H](C)CCCC(C)C)[C@@]2(C)CC4)cc1 (stereo not given in full)	-0.0389	0.606	0.567	-0.459	-0.83	-0.0792	-0.0553	-0.0242	0.0921	-0.086
O=C1c2ccccc2[C@@]2(Cc3ccccc3N(CC(F)(F)F)C2=O)[C@H](c2ccc(CO)cc2)N1Cc1ccccc1Cl	0.265	0.078	0.547	-0.146	-0.684	-0.166	-0.17	-0.282	0.156	0.287
[N-]=[N+]=Nc1ccccc1C[C@]1(C(=O)NCC(O)CO)N=C(c2ccc(OCCCO)cc2)O[C@H]1c1ccccc1N=[N+]=[N-] (stereo not given in full)	0.577	-1.74	-0.588	0.771	0.839	-0.0285	0.232	-0.0592	0.407	0.15
C=CCNC(=O)[C@@H]1[C@H]2C(=O)O[C@H](c3ccccc3)[C@H](c3ccccc3)N2[C@H](c2ccc(OCCO)cc2)[C@@]12C(=O)Nc1ccc(C#CCCO)cc12	1.32	-1.36	1.28	1.44	-0.0758	0.452	2.63	2.4	2.12	1.68
COc1ccc(CCN2C(=O)[C@@]3(Cc4ccccc42)c2ccccc2C(=O)N(Cc2ccccc2C(F)(F)F)[C@H]3c2ccc(CO)cc2)cc1	0.291	-0.961	0.0259	0.238	-0.839	-0.158	0.0796	-0.258	0.0645	0.88
[N-]=[N+]=NCc1ccccc1[C@@H]1OC(c2ccc(OCCCO)cc2)=N[C@]1(CCS(=O)(=O)c1ccccc1)C(=O)NCCN1CCOCC1	1.5	-0.351	0.623	1.65	-0.173	0.132	0.323	1.17	2.04	1.95
CC1CC/C=C\[C@H]2OC34C=CCN(Cn5nnc6ccccc65)C(=O)[C@H]3N(C(CO)C(C)C)C(=O)[C@@H]4C2C(=O)O1 (stereo not given in full)	0.696	0.238	-1.19	-0.195	-0.607	-0.175	0.0141	0.356	0.64	2.2
COc1ccc([Si](C)(C)[C@H]2[C@H](CCO)O[C@@]3(C(=O)N(C)c4c(Br)cc(C)cc43)[C@@H]2C)cc1	-0.122	-5.23	0.304	0.388	0.204	-0.0944	-0.138	0.474	0.269	0.541
O=C(NCc1ccccc1)[C@@]1(Cc2ccccc2)N=C(c2ccc(OCCCO)cc2)O[C@H]1c1ccccc1	1.11	-2.57	-0.699	2.36	1.09	0.055	-0.181	1.36	2.02	1.1
COC(=O)[C@@]1(Cc2ccc(F)cc2)[C@H]2c3cc(C(=O)N(C)C)n(Cc4ccc(S(C)(=O)=O)cc4)c3C[C@H]2CN1C(=O)c1ccccc1	-0.164	-0.328	0.213	2.54	0.497	-0.0125	0.123	1.84	2.08	0.15

From PubChem BioAssay
